# In PubChem BioAssay (NCATS):
# Results filed as inconclusive are left out. A call without a number means that no potency is given here. Active and inactive are the calls of the source. Calls follow the shape of the dose curve; as a rule, active = well fitted curve in the direction sought with a large enough effect; inconclusive = small, poorly fitted or top-dose-only effect, or another doubt; inactive = no such curve, though single readings can be large; an effect the other way counts as inactive or inconclusive.
# Columns and labels:
# [1] = qHTS of pediatric cancer cell lines to identify multiple opportunities for drug repurposing: Primary screen for LAN-5 cells (AID 1347100); also: potency is read from the fitted curve at half-maximal effect
# In short: (§1)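 Cells (500-1,000/well) rested 5 h, then received compounds for 48 h; metabolically active cells were measured by CellTiter-Glo luminescence. Final concentrations spanned up to 46 µM (MIPE, 11-point) or 0.59 nM-46 µM (NPC, 8-point) in primary screens, 11-point in follow-ups.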
# [2] = qHTS of pediatric cancer cell lines to identify multiple opportunities for drug repurposing: Primary screen for BT-12 cells (AID 1347101); also: nearly all actives have a fitted effect of over 25% in size
# In short: as §1
# [3] = qHTS of pediatric cancer cell lines to identify multiple opportunities for drug repurposing: Primary screen for Rh18 cells (AID 1347102); also: nearly all actives have a fitted effect of over 65% in size
# In short: as §1
# [4] = qHTS of pediatric cancer cell lines to identify multiple opportunities for drug repurposing: Primary screen for OHS-50 cells (AID 1347103); also: nearly all actives have a fitted effect of over 40% in size
# From the text: (§2) Drug repurposing or repositioning has been offered as a strategy for drug development in oncology programs. This approach has special potential for childhood cancers and other rare or orphan diseases, where the expected return on new drug development has been a disincentive to pharmaceuticals.
# (§3) In this project we exploit the poly-pharmacology of drugs to discover new indications via phenotypic screening of a panel of 19 well-characterized cell lines derived from solid tumors seen in children and adolescents. The goal is to identify approved drugs with previously unrecognized anticancer properties that has the potential to reveal new mechanisms and biological processes involved in carcinogenesis or drug resistance. We employed a titration-based paradigm (quantitative high-throughput screening or qHTS), where all compounds were tested at multiple concentrations for their effect on cell viability. Concentration-response curves (CRCs) were derived directly from the primary screen, and both potency and efficacy values were used to identify compounds with robust bioactivity profiles. We screened the NIH Chemical Genomics Center (NCGC) Pharmaceutical Collection (NPC) and Mechanism Interrogation Plate (MIPE) small molecule collections of approved and investigational compounds against these cell lines; and measured metabolically active cells after 48 hours of compound treatment as a proxy for cell viability.
# (§4) Assay Submitter: Nathalia J. Martinez, National Center for Advancing Translational Sciences, National Institutes of Health, Rockville, MD, USA; email: natalia.martinez@nih.gov
# (§5) [1] Shen, M et al. Quantitative high-throughput phenotypic screening of pediatric cancer cell lines identifies multiple opportunities for drug repurposing. Oncotarget 2017 Dec 19;9(4):4758-4772. PMID 29435139.
# (§6) The cells were obtained from University of North Carolina (UNC), Pediatric Preclinical Testing Program (PPT), and Coriell Institute (CI).
# (§7) qHTS cell viability assay:
# Cells were assayed in growth media at a density of 500-1,000 cells/well. Five microliters of cells were dispensed into 1,536-well, white, solid-bottom, TC-treated plates (Greiner Bio One) using a multidrop dispenser and incubated at 37 degrees C, 5% CO2, under a humidified atmosphere for 5 hours. Twenty-three nanoliters of compounds and controls (neutral control DMSO or positive control bortezomib at final concentration of 2.3 µM) were subsequently transferred by Kalypsys pintool. […] After a 15 min incubation at room temperature, samples were analyzed for luminescence intensity using a ViewLux High-throughput CCD imager equipped with clear filters.
# [5] = qHTS of pediatric cancer cell lines to identify multiple opportunities for drug repurposing: Primary screen for RD cells (AID 1347104); also: nearly all actives have a fitted effect of over 55% in size
# In short: (§8)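 Readout: CellTiter-Glo luminescence, 48 h treatment. Controls DMSO (neutral) and bortezomib 2.3 µM final (positive). Potency and efficacy taken from primary-screen concentration-response curves.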
# [6] = qHTS of pediatric cancer cell lines to identify multiple opportunities for drug repurposing: Primary screen for MG 63 (6-TG R) cells (AID 1347105); also: nearly all actives have a fitted effect of over 50% in size
# In short: as §8
# [7] = qHTS of pediatric cancer cell lines to identify multiple opportunities for drug repurposing: Primary screen for control Hh wild type fibroblast cells (AID 1347106);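 also: series mostly up to about 46 µM; a drop in luminescence marks cytotoxicity and a rise apparent proliferation; nearly all actives have a fitted effect of over 55% in size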
# From the text: as §2, §3, §4, §5, §6, §7
# Cells were assayed in growth media at a density of 500-1,000 cells/well. Five microliters of cells were dispensed into 1,536-well, white, solid-bottom, TC-treated plates (Greiner Bio One) using a multidrop dispenser and incubated at 37 degrees C, 5% CO2, under a humidified atmosphere for 5 hours. Twenty-three nanoliters of compounds and controls (neutral control DMSO or positive control bortezomib at final concentration of 2.3 µM) were subsequently transferred by Kalypsys pintool. For primary screens, the MIPE collection was tested at 11-point dilutions (final concentrations range from 0.78 nM to 46 µM) and the NPC collection at 8-point dilutions (final concentrations range from 0.59 nM to 46 µM). Compounds tested in follow-up screens were assayed at 11-point dilutions. Cells were incubated for 48 hours, followed by addition of 3 µL of CellTiter-Glo (Promega). After a 15 min incubation at room temperature, samples were analyzed for luminescence intensity using a ViewLux High-throughput CCD imager equipped with clear filters.
# [8] = qHTS of pediatric cancer cell lines to identify multiple opportunities for drug repurposing: Primary screen for Rh30 cells (AID 1347107); also: series mostly up to about 46 µM; nearly all actives have a fitted effect of over 75% in size
# In short: as §1
# [9] = qHTS of pediatric cancer cell lines to identify multiple opportunities for drug repurposing: Primary screen for Rh41 cells (AID 1347108);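 also: series mostly up to about 46 µM; luminescence drop marks cytotoxic hits; nearly all actives have a fitted effect of over 70% in size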
# In short: as §8
# Furin (Homo sapiens) = Furin (Homo sapiens) (UniProt P09958); assay: Furin counterscreen qHTS for Zika virus inhibitors (AID 1347149); also: nearly all actives have a fitted effect of over 70% in size; also: potency is read from the fitted curve at half-maximal effect
# In short: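 Counterscreen measures cleavage of 2 microM BOC-RVRR-AMC, below its ~15 microM Km, by 5 nM full-length human furin at pH 7.0 after a 15-min compound preincubation. Inhibition derives from the 15-min fluorescence increase at 37C.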
# Sequence of Furin (Homo sapiens) (P09958 whole entry, looked up): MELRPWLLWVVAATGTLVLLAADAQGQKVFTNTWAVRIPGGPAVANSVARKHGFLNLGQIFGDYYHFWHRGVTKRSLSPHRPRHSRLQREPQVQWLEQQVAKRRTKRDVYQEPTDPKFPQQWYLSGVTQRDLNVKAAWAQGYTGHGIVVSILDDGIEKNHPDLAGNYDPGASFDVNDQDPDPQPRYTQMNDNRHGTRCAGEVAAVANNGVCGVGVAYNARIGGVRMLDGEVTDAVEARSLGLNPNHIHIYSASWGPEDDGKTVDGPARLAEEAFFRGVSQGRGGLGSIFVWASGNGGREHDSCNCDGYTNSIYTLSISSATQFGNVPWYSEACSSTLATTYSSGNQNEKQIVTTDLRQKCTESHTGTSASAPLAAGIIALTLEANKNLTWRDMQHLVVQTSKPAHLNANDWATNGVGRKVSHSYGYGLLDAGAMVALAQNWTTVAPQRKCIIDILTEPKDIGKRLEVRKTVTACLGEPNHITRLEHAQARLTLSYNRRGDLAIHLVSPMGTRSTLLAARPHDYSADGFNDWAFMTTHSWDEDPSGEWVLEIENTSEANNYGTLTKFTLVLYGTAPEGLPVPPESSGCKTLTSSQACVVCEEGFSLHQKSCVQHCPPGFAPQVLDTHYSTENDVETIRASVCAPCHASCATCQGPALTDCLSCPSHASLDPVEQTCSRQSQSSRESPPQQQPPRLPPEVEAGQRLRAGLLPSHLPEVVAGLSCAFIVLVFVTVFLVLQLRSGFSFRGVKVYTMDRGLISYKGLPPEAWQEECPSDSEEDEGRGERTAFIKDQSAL
smiles,measurement,setting,value
O=C(O)c1c(O)c(-c2ccccc2)nc2ccccc12,Potency,[1],inactive
same,outcome,[2],inactive
same,outcome,[3],inactive
same,outcome,[4],inactive
same,outcome,[5],inactive
same,outcome,[6],inactive
same,outcome,[7],inactive
same,outcome,[8],inactive
same,outcome,[9],inactive
O=C(O)Cc1ccc2oc(-c3ccc(NC(=O)/C=C/c4ccc(Br)cc4)c(F)c3)nc2c1,Potency,Furin (Homo sapiens),55.5 µM (active)
O=C(O)/C=C/c1ccc(-c2ccc(O)c(C34CC5CC(CC(C5)C3)C4)c2)cc1,Potency,Furin (Homo sapiens),44.1 µM (active)
CC1(C)CCC(C)(C)c2cc(C3(c4ccc(C(=O)O)cc4)OCCO3)ccc21,Potency,Furin (Homo sapiens),inactive
CCc1c(-c2ccccc2)c(-c2ccccc2)nn1-c1ccccc1-c1cccc(OCC(=O)O)c1,Potency,Furin (Homo sapiens),30.4 µM (active)
CCOCCOC(=O)/C=C/c1ccc(OC)cc1,Potency,[1],inactive
same,outcome,[2],inactive
same,outcome,[3],inactive
same,outcome,[4],inactive
same,outcome,[5],inactive
same,outcome,[6],inactive
same,outcome,[7],inactive
same,outcome,[8],inactive
same,outcome,[9],inactive
Nc1ccccc1N,Potency,[1],17.2 µM (active)
same,outcome,[6],inactive
same,outcome,[7],inactive
Cc1ccc(N)cc1O,outcome,[6],inactive
same,outcome,[7],inactive
O=C(N/N=C/c1ccc(O)c(O)c1)c1cc2ccccc2cc1O,Potency,Furin (Homo sapiens),inactive
CCC(C(=O)O)c1ccc(N2Cc3ccccc3C2=O)cc1 (stereo not drawn),Potency,[1],inactive
same,outcome,[2],inactive
same,outcome,[3],inactive
same,outcome,[4],inactive
same,outcome,[5],inactive
same,outcome,[6],inactive
same,outcome,[7],inactive
same,outcome,[8],inactive
same,outcome,[9],inactive
O=C(O)c1ccccc1NCCc1ccccc1,Potency,[1],inactive
same,outcome,[2],inactive
same,outcome,[3],inactive
same,outcome,[4],inactive
same,outcome,[5],inactive
same,outcome,[6],inactive
same,outcome,[7],inactive
same,outcome,[8],inactive
same,outcome,[9],inactive
CC1=C(C(=O)OCc2ccccc2)C(c2ccc(-c3ccccc3)cc2)NC(=O)N1CCCCCC(=O)O (stereo not drawn),Potency,Furin (Homo sapiens),39.3 µM (active)
CC(C)c1cccc2c(-c3ccccc3)cc(-c3ccc(-c4ccc(C(=O)O)cc4)[nH]3)nc12,Potency,Furin (Homo sapiens),39.3 µM (active)
